Experimental data taken from PubChem BioAssay.
Potency and affinity values are given separately. Records with an inconclusive call do not appear. Where a call stands in place of a potency, no number is given. Active and inactive are the calls of the source.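 The calls were made as follows: active = falling signal with fitted half-maximal potency no higher than twice the top valid tested dose; inconclusive = poor fit quality, or flat fit spanning -70% to -30%; inactive = potency over limit, rising signal, or flat fit inside 30%.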

experiment: fungal growth arrest, C. neoformans – Alamar Blue, cherry-picks, dose response (AID 686998); details: Cryptococcus neoformans growth, 24 h; series mostly up to 35 µM

Structure (SMILES)	outcome
C/C=C/c1cnc2c(c1)C(=O)N([C@H](C)CO)C[C@@H](C)[C@@H](CN(C)C(=O)C1CCCCC1)O2	inactive
COc1ccc(CNC(=O)C[C@H]2CC[C@H]3[C@@H](COc4ccc(NC(=O)C5CC5)cc4C(=O)N3C)O2)cc1	inactive
CC(=O)N1[C@@H]2c3ccc(-c4ccccc4)c(=O)n3C[C@H]1[C@H](CO)[C@H]2C(=O)Nc1ccccc1	inactive
CC(Sc1ncnc2c1cnn2-c1ccccc1)C(=O)Nc1ccc(N2CCOCC2)cc1 (stereo not given)	inactive
COc1ccccc1C(=O)Nc1ccc2c(c1)C(=O)N(C)C[C@@H](OC)[C@H](C)CN(C)[C@@H](C)CO2	inactive
Cc1ccc(N(C(=O)C2CCC(=O)N2)C2(C(=O)NC3CCCCC3)CCCCC2)cc1 (stereo not given)	inactive
CNC[C@@H]1OCCCC[C@H](C)Oc2ccc(NC(=O)NC(C)C)cc2C(=O)N([C@H](C)CO)C[C@H]1C	inactive
COc1ccc(NC(=O)Nc2ccc3c(c2)C(=O)N([C@H](C)CO)C[C@@H](C)[C@H](CN(C)S(=O)(=O)c2ccc(Cl)cc2)OCCCC[C@@H](C)O3)cc1	inactive
Cc1noc(C)c1NC(=O)Nc1ccc2c(c1)C(=O)N([C@H](C)CO)C[C@H](C)[C@H](CN(C)CC1CCCCC1)O2	inactive
CO[C@H]1CC[C@@H]2CCOc3c(C#N)cccc3C(=O)N(C)C[C@H](OC)[C@@H](C)C(=O)N(C)C[C@@H]1O2	inactive
CC(C)NC(=O)Nc1ccc2c(c1)C(=O)N([C@H](C)CO)C[C@@H](C)[C@H](CN(C)C(=O)Nc1ccccc1)OCCCC[C@@H](C)O2	inactive
CCCNC(=O)N(C)C[C@H]1Oc2ncc(C#CC3CCCCC3)cc2C(=O)N([C@@H](C)CO)C[C@@H]1C	inactive
C[C@@H]1CN([C@H](C)CO)C(=O)Cc2cc(NC(=O)CCCCCC(=O)Nc3ccccc3N)ccc2O[C@H]1CN(C)Cc1ccc2c(c1)OCO2	inactive
CC(C)NC(=O)N(C)C[C@@H]1OCCCC[C@@H](C)Oc2ccc(NC(=O)c3ccccc3)cc2C(=O)N([C@H](C)CO)C[C@H]1C	inactive
Cc1noc(C)c1NC(=O)Nc1ccc2c(c1)C(=O)N(C)[C@H]1CC[C@H](CC(=O)N[C@H]3CCN(Cc4ccccc4)C3)O[C@H]1CO2	inactive
Cc1noc(C)c1S(=O)(=O)Nc1ccc2c(c1)CC(=O)N([C@@H](C)CO)C[C@@H](C)[C@@H](CN(C)S(=O)(=O)c1cccs1)O2	inactive
CO[C@@H]1CN(C)C(=O)c2cc(NS(=O)(=O)C3CCCCC3)ccc2OC[C@H](C)NC[C@@H]1C	inactive
C/C=C/c1ccc([C@@H]2[C@@H](CO)N3CCCCN(C(=O)Nc4ccc(OC)cc4)C[C@H]23)cc1	inactive
C[C@@H]1CN([C@@H](C)CO)C(=O)c2cc(NC(=O)C3CCCCC3)ccc2O[C@@H](C)CCCCO[C@@H]1CN(C)C(=O)NC1CCCCC1	inactive
C[C@H](CO)N1C[C@H](C)[C@H](CN(C)Cc2cccc(C(F)(F)F)c2)OCc2cnnn2CCCC1=O	inactive
COc1ccc(-c2cnc3c(c2)C(=O)N([C@@H](C)CO)C[C@@H](C)[C@@H](CN(C)S(C)(=O)=O)O3)cc1	inactive
CCC(=O)N(C)C[C@H]1Oc2cc(C#CC(C)(C)O)ccc2S(=O)(=O)N([C@@H](C)CO)C[C@@H]1C	inactive
O=C(C[C@H]1C=C[C@H](NC(=O)Nc2cc(F)ccc2F)[C@@H](CO)O1)NCCCN1CCOCC1	inactive
C[C@@H]1CN([C@H](C)CO)C(=O)c2cc(C#CC(C)(C)O)cnc2O[C@@H]1CN(C)Cc1cncnc1	inactive
CCC(=O)N[C@H]1C=C[C@H](CC(=O)NCC2CCCCC2)O[C@@H]1CO	inactive
O=C(C[C@H]1C[C@@H]2c3cc(NC(=O)c4cccnc4)ccc3O[C@@H]2[C@@H](CO)O1)NCCc1ccccc1	inactive
O=C(NC(=S)Nc1ccccc1)c1cc([N+](=O)[O-])ccc1N1CCOCC1	inactive
CC(C)NC(=O)Nc1ccc2c(c1)C(=O)N([C@@H](C)CO)C[C@@H](C)[C@@H](CN(C)C(=O)c1ccncc1)OCCCC[C@@H](C)O2	inactive
C[C@@H]1CN([C@@H](C)CO)C(=O)c2cc(NS(=O)(=O)c3ccccc3)ccc2O[C@H]1CN(C)C(=O)NC1CCCCC1	inactive
C[C@@H]1CN([C@H](C)CO)C(=O)c2cc(-c3ccc(F)cc3)cnc2O[C@H]1CN(C)CC1CCCCC1	inactive
